Our source for the binding signal values is PMC7862700, “An all-to-all approach to the identification of sequence-specific readers for epigenetic DNA modifications on cytosine”.

Test in all cases: DAPPL (digital affinity profiling via proximity ligation, sequencing); 10 mM Tris-HCl pH 7.5, 50 mM NaCl, 1 mM DTT, 4% glycerol, room temperature, 30 min; GST-TFs on glutathione beads, 16-mer random dsDNA library, 0.1% formaldehyde crosslink after washing; high values mean tight binding
The target of one assay is T1, FLI1 (Homo sapiens, UniProt Q01543 1-452).
T1 sequence: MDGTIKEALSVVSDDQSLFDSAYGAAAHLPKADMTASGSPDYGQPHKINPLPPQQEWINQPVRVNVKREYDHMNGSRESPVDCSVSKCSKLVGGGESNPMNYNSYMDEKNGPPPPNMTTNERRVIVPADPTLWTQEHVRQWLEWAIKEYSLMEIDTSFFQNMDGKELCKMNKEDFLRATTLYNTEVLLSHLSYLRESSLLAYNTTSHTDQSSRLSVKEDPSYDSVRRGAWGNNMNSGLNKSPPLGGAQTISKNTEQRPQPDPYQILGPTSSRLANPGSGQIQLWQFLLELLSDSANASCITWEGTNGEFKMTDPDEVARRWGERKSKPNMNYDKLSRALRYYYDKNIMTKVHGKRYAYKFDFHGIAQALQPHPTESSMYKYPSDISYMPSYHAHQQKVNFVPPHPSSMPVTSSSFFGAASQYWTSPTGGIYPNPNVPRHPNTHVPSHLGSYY
Conditions: protein: recombinant; tags: N-terminal GST; dsDNA, one strand shown. In short, it runs like this: (§1)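 Binding signal is defined as a hexamer's read frequency for one factor over its frequency for the tag-only sample. To obtain reads, GST-fused human transcription factors were expressed in yeast, captured on glutathione beads, barcoded with DNA and pooled with that sample. Pools met 200 nmole of a 16-mer random double-stranded DNA library in Tris/NaCl/DTT/glycerol buffer for 30 min at room temperature before washing, 0.1% formaldehyde crosslinking, proximity ligation (BsaI/T4 ligase, 1 h, 37 °C), PCR and Illumina NextSeq500 sequencing.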

Another assay addresses T2, ELK1 (Homo sapiens, UniProt P19419 1-428).
T2 sequence: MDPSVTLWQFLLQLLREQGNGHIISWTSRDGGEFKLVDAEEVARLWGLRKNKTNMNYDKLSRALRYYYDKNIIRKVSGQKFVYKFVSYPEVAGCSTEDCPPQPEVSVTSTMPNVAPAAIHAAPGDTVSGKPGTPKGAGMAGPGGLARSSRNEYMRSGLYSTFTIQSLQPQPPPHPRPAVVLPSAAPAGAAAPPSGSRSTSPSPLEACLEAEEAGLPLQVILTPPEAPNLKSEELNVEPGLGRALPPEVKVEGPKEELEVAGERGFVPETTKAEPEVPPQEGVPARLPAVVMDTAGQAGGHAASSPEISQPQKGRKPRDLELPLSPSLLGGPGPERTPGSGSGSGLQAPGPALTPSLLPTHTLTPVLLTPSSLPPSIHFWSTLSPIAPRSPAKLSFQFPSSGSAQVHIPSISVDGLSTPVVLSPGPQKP
Particulars: protein: recombinant; tags: N-terminal GST; dsDNA, one strand shown. The method, boiled down: as §1

A further assay has as its target T3, GABPA (Homo sapiens, UniProt Q06546 1-454).
T3 sequence: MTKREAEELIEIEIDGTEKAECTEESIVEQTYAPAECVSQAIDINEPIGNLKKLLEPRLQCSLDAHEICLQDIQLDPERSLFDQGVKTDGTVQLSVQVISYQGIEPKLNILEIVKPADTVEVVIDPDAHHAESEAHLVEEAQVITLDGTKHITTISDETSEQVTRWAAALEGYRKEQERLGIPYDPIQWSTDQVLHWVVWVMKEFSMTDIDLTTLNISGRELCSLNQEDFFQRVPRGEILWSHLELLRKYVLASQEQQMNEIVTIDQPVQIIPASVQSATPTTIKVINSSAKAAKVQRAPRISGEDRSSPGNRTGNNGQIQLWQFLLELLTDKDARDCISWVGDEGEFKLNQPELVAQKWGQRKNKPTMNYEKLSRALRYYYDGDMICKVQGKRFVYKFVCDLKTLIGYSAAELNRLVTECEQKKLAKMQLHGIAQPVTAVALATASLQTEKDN
Particulars: protein: recombinant; tags: N-terminal GST; dsDNA, one strand shown. The method, boiled down:
as §1

Another assay concerns the target T4, ERG (Homo sapiens, UniProt P11308 1-479).
T4 sequence: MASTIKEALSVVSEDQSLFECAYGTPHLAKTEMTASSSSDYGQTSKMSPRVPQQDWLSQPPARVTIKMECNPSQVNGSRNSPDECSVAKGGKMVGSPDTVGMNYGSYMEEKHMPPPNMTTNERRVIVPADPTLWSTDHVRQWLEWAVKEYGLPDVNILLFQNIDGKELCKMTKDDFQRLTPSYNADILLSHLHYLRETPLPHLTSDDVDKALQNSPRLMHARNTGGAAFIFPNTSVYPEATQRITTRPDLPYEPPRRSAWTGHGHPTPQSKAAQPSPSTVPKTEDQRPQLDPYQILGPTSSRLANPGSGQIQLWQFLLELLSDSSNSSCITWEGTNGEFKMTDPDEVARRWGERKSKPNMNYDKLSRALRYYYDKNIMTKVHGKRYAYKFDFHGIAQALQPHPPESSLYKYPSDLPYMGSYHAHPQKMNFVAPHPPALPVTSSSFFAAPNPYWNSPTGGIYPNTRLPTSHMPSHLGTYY
Particulars: protein: recombinant; tags: N-terminal GST; dsDNA, one strand shown. In short, it runs like this: as §1

The target in the next assay is ELF1 (Homo sapiens, UniProt P32519 1-619). Particulars: protein: recombinant; tags: N-terminal GST; dsDNA, one strand shown. In short, it runs like this:
as §1

Another assay deals with SPI1 (Homo sapiens, UniProt P17947 1-270). Conditions: protein: recombinant; tags: N-terminal GST; dsDNA, one strand shown. The method, boiled down:
as §1

The target of another assay is SPIB (Homo sapiens, UniProt Q01892 1-262). Conditions: protein: recombinant; tags: N-terminal GST; dsDNA, one strand shown. In short, it runs like this: as §1
A further assay deals with T5, ELK3 (Homo sapiens, UniProt P41970 1-407).
T5 sequence: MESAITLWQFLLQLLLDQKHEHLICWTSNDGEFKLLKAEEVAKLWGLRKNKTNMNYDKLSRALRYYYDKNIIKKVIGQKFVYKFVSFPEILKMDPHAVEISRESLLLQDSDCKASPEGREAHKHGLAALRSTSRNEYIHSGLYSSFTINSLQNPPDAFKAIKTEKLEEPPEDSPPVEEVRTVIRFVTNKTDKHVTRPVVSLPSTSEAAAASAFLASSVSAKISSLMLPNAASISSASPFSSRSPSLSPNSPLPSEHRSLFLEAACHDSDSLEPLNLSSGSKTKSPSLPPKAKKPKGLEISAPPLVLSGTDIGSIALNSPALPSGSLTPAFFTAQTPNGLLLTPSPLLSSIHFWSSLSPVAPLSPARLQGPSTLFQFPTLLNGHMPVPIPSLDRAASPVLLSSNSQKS
Conditions: protein: recombinant; tags: N-terminal GST; dsDNA, one strand shown. The method, boiled down:
as §1

For another assay, the target named is T6, FEV (Homo sapiens, UniProt Q99581 1-238).
T6 sequence: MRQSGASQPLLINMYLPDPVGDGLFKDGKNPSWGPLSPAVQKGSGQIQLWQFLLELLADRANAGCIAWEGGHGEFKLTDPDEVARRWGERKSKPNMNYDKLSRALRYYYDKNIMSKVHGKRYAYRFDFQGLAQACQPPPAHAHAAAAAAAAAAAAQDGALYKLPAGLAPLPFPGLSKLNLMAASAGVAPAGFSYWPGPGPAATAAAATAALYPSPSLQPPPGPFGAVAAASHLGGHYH
Conditions: protein: recombinant; tags: N-terminal GST; dsDNA, one strand shown. The method, boiled down:
as §1

A further assay has as its target ETV5 (Homo sapiens, UniProt P41161 1-510). Conditions: protein: recombinant; tags: N-terminal GST; dsDNA, one strand shown. The method, boiled down:
as §1

The target in a further assay is HSF1 (Homo sapiens, UniProt Q00613 1-529). Particulars: protein: recombinant; tags: N-terminal GST; chain copies: 3; dsDNA, one strand shown. In short, it runs like this:
as §1

Another assay deals with ELF4 (Homo sapiens, UniProt Q99607 1-663). Particulars: protein: recombinant; tags: N-terminal GST; dsDNA, one strand shown. In short, it runs like this: as §1
Another assay has as its target T7, ELK4 (Homo sapiens, UniProt P28324-2 1-405).
T7 sequence: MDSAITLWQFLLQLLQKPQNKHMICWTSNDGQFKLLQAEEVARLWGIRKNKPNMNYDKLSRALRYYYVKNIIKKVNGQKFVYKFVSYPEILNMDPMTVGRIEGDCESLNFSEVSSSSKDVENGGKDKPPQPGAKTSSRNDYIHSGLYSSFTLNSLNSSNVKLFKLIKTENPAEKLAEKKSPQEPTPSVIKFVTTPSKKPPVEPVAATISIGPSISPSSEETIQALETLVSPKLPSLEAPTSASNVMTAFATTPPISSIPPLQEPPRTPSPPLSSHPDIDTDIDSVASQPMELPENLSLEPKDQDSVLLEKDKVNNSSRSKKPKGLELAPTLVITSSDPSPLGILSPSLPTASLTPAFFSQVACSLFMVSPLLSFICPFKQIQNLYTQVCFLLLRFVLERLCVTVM
Particulars: protein: recombinant; tags: N-terminal GST; dsDNA, one strand shown. In short, it runs like this: as §1

For the next assay, the target named is T8, ETV2 (Homo sapiens, UniProt O00321 1-342).
T8 sequence: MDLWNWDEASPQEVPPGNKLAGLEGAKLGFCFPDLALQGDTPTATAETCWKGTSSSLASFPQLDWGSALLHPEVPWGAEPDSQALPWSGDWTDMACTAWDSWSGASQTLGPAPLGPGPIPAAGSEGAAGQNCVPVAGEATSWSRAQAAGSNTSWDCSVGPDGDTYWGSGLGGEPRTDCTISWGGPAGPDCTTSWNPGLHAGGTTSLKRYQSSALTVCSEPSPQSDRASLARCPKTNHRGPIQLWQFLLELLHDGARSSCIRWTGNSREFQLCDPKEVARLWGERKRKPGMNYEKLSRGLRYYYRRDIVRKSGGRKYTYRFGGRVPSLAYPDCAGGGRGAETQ
Conditions: protein: recombinant; tags: N-terminal GST; dsDNA, one strand shown. In short, it runs like this:
as §1

The target in another assay is T9, ELF3 (Homo sapiens, UniProt P78545 1-371).
T9 sequence: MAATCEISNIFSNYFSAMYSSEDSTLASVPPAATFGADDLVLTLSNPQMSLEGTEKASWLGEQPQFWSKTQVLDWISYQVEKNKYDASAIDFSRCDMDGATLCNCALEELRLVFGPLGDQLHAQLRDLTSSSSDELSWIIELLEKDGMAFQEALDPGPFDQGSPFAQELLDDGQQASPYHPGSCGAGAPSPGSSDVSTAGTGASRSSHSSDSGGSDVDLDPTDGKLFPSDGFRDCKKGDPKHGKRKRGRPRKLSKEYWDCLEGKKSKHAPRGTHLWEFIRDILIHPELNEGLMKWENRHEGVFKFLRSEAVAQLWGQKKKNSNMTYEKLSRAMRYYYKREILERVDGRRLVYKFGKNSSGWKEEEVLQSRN
Conditions: protein: recombinant; tags: N-terminal GST; dsDNA, one strand shown. The method, boiled down: as §1

The next assay deals with CRX (Homo sapiens, UniProt O43186 1-299). Conditions: protein: recombinant; tags: N-terminal GST; dsDNA, one strand shown. In short, it runs like this: as §1
In a further assay the target is ETV1 (Homo sapiens, UniProt P50549 1-477). Conditions: protein: recombinant; tags: N-terminal GST; dsDNA, one strand shown. In short, it runs like this:
as §1

Chain of ETV5 (P41161 whole entry): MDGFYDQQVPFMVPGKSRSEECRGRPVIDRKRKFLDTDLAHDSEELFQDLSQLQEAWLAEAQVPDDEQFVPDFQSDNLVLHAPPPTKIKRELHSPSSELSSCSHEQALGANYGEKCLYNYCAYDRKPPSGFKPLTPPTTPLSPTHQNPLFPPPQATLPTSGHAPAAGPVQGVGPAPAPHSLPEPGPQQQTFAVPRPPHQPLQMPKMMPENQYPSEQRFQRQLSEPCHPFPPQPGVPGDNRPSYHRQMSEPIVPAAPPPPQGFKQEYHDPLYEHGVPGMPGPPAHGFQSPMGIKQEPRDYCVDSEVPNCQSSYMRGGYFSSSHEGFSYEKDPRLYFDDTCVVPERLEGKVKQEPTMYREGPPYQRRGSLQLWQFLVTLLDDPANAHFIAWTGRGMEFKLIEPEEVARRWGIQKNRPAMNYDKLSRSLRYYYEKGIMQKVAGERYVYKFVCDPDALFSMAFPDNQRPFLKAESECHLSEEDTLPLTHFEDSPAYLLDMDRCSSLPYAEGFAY
Chain of ELF1 (P32519 whole entry): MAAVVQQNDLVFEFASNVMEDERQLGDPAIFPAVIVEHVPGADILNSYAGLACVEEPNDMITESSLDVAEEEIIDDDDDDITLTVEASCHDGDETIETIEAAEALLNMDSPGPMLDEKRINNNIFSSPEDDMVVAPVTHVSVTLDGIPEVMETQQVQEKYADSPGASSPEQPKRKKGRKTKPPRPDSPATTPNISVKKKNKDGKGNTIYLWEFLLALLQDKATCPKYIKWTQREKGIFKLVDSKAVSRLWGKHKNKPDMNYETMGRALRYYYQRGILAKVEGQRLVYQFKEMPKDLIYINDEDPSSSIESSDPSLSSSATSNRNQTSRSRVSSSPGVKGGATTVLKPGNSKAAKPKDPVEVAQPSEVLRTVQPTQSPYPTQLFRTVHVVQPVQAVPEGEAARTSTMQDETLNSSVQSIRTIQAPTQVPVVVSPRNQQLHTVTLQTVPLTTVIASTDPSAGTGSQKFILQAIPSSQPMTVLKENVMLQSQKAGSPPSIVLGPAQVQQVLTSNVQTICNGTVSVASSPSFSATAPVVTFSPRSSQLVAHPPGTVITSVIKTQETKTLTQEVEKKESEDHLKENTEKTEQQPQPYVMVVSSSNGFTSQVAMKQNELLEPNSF
Chain of HSF1 (Q00613 whole entry): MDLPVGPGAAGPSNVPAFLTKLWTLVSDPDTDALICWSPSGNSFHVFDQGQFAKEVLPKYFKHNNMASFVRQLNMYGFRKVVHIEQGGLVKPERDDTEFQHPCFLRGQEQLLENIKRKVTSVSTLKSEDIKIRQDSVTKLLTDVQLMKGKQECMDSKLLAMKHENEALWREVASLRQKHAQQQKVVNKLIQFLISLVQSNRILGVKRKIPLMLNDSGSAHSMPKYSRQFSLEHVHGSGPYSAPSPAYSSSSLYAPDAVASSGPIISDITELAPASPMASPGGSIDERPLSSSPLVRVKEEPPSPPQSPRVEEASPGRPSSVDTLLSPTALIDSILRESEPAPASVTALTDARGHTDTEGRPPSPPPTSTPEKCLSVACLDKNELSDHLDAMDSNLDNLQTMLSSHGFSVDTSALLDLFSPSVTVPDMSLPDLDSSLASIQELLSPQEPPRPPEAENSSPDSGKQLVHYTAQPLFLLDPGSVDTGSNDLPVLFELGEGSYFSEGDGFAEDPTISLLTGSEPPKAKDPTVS
Chain of ETV1 (P50549 whole entry): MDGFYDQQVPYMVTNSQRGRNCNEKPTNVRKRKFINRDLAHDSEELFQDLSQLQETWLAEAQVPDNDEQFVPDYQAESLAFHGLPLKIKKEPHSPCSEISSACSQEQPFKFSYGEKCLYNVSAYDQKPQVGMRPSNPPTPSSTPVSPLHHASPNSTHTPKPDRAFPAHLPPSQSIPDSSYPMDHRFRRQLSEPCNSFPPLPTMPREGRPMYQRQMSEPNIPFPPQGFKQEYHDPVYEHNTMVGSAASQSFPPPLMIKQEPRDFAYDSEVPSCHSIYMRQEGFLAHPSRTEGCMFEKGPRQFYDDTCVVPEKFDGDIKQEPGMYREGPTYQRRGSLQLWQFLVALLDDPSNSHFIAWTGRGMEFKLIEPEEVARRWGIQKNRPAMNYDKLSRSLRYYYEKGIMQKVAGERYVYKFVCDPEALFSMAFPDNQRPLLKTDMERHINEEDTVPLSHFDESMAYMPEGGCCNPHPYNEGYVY
Chain of ELF4 (Q99607 whole entry): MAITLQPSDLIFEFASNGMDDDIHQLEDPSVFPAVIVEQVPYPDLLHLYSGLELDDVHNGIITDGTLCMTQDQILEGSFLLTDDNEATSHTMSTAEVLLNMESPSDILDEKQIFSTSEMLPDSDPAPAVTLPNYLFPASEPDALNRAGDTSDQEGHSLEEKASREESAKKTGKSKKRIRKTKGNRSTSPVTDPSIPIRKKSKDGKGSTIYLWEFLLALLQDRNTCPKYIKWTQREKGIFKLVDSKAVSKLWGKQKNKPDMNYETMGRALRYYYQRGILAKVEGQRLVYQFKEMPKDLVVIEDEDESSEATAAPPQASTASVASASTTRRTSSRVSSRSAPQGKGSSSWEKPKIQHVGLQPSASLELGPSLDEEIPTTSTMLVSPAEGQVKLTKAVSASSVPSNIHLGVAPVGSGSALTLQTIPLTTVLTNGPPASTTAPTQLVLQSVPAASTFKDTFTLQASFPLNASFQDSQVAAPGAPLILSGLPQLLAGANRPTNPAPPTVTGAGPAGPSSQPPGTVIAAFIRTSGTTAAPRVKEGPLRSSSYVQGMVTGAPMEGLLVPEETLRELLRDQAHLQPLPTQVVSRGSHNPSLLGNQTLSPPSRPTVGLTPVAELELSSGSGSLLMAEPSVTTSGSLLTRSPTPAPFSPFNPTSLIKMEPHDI
Chain of SPIB (Q01892 whole entry): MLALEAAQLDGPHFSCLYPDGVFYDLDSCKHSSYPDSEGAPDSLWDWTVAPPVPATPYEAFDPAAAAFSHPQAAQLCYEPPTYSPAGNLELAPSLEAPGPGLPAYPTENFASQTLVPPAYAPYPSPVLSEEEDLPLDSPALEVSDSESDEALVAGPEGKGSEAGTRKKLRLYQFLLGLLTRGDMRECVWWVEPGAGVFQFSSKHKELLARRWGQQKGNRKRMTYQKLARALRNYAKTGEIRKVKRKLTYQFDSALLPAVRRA
Chain of CRX (O43186 whole entry): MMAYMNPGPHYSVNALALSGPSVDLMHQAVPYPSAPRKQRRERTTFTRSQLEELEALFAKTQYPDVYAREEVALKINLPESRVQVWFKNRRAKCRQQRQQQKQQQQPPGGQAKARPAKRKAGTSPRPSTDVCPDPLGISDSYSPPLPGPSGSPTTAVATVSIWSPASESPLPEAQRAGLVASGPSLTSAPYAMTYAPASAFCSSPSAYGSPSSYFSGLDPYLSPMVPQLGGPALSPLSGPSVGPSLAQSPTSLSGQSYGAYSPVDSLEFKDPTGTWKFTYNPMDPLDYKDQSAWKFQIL

Turning to CAAAGC, the binding signal was 1.08 fold enrichment (6-mer frequency, TF over GST control) with FLI1; 1.02 fold enrichment (6-mer frequency, TF over GST control) in the assay with ELK1; 1.16 fold enrichment (6-mer frequency, TF over GST control) in the assay with GABPA; 1 fold enrichment (6-mer frequency, TF over GST control) in the assay with ERG; 1.17 fold enrichment (6-mer frequency, TF over GST control) in the assay with ELF1; 1.03 fold enrichment (6-mer frequency, TF over GST control) in the assay with SPI1. In addition, the binding signal in the assay with SPIB was 1.04 fold enrichment (6-mer frequency, TF over GST control); in the assay with ELK3, 1.1 fold enrichment (6-mer frequency, TF over GST control); with FEV, 1.14 fold enrichment (6-mer frequency, TF over GST control); in the assay with ETV5 it was 1.05 fold enrichment (6-mer frequency, TF over GST control); with HSF1, 1.04 fold enrichment (6-mer frequency, TF over GST control); in the assay with ELF4, 1.05 fold enrichment (6-mer frequency, TF over GST control). Further, the binding signal was 1.24 fold enrichment (6-mer frequency, TF over GST control) with ELK4; 1.09 fold enrichment (6-mer frequency, TF over GST control) with ETV2; 1.03 fold enrichment (6-mer frequency, TF over GST control) in the assay with ELF3; 1.3 fold enrichment (6-mer frequency, TF over GST control) with CRX; 1.08 fold enrichment (6-mer frequency, TF over GST control) in the assay with ETV1.
